In PubChem BioAssay AID463173 (ICCB-Longwood Screening Facility, Harvard Medical School, 2010) one finds survival data, which are given here for 28 compounds.

Hit rate of the full screen: of about 52,000 compounds, about 1,700 (3.3%) were called active. For the sample, actives were picked, then their nearest neighbours and some compounds at random. Values without a mark were called inactive. No stated cut-off is given here; in the data, active means survival mostly below about 52% (no sharp cut-off); inactive means mostly above about 56%.

The test deals with Wild type. Put plainly: growth inhibition of S. aureus wild type versus tarO mutant, primary screen, teichoic acid synthesis inhibitors, RN4220, OD600 (AID 463173). The note with it: S. aureus RN4220 wild type/DeltatarO growth, OD600, 18 h, stronger effect = lower value, screened at 18.75 µg/mL (by protocol).
In the case of `Cc1cc(NC(=O)COCc2cc(-c3ccc(F)cc3)on2)ccc1Br`, the survival is 82%.
The result for `CC(=O)Nc1ccc(NC(=O)CCNS(=O)(=O)c2cccc3nsnc23)cc1` reads 89%; that for `CCCNC(=O)C1CCC(Cn2c(=O)c3sccc3n(CC(=O)N(CC)CC)c2=O)CC1` (stereo not drawn), 128%; that for `COc1ccc2c(c1)c(CC(=O)Nc1cccc(F)c1C)c(C)n2C(=O)c1ccc(Cl)cc1`, 152%.
The result for `CCOCCc1nnc(NC(=O)C(=O)c2cc(C)n(-c3ccc(C)cc3C)c2C)s1` reads 85%; that for `Cc1nn2c(=O)cc(COC(=O)Cc3ccccc3)nc2s1`, 80%; that for `COc1ccc(NC(=O)c2ccc3c(c2)c(C)c(C)n3Cc2ccc(F)cc2)c(OC)c1`, 59%.
Under `O=C(CCn1cnc2onc(-c3ccc(F)cc3)c2c1=O)N1CCN(c2ccccc2F)CC1` stands -6% (active); under `O=C(CSc1nnc(-c2ccccc2Br)n1-c1ccccc1)c1ccc(F)cc1`, 4% (active); under `CCCn1c(=O)c2sccc2n2c(CCCC(=O)N3CCN(c4ccc(OC)cc4)CC3)nnc12`, 99%.
For `COc1ccc(CCC(=O)NCc2nc3cccnc3n2Cc2ccc(F)cc2)cc1`, the survival is 123%.
Consider `O=C(c1ccccc1)C(C(=O)N1CCCCC1)n1ccccc1=O` (stereo not drawn), for which the survival was 113%.
Consider `CCOC(=O)c1c(NC(=O)c2cc(OCC)c(OCC)c(OCC)c2)sc2c1CCCCC2`, for which the survival was 83%.
Consider `COc1cccc(-c2nnc(SCC(=O)N3c4ccccc4Sc4ccccc43)o2)c1`, for which the survival was 11% (active).
`COc1cccc(-c2nc(SCc3cc(=O)c4ccc(C)c(C)c4[nH]3)n[nH]2)c1`: the survival was 97%.
The result for `CN(C)c1ccc(C(CNS(=O)(=O)c2ccc(Cl)cc2)N2CCOCC2)cc1` (stereo not drawn) reads 10% (active).
On to `CCCn1c(CNC(=O)c2ccc(F)cc2)nc2ccccc21`, for which the survival is 69%.
The result for `COC(=O)c1c(NC(=O)COc2cccc(C(F)(F)F)c2)sc2c1CCCC2` reads 72%; that for `COc1cc(CN(C(=O)Nc2ccccc2)c2ccccn2)cc(OC)c1OC`, 86%; that for `COc1ccc(NC(=O)Cc2ccc(NC(=O)N3CCCCc4ccccc43)cc2)c(OC)c1`, 60%.
Under `CCN(Cc1ccccc1)S(=O)(=O)c1ccc(F)c(C(=O)Nc2cc(C(F)(F)F)ccc2Cl)c1` stands -1% (active); under `CCCCc1nc2ccccc2n2c(-c3ccc(OC)cc3)c3c(=O)n(C)c(=O)n(C)c3c12`, 52%; under `O=C(CSc1ccc(-c2ccc(F)cc2)nn1)N1CCOCC1`, 112%.
Take `Cc1cc(C)cc(Nc2ncnc3sc4c(c23)CCCC4)c1`: the survival was -3% (active).
Under `COC(=O)c1ccccc1NC(=O)c1ccc(COc2cc(C)cc(C)c2)o1` stands 59%.
`Cc1ccc(-c2nc(S(=O)(=O)c3ccc(C)cc3)c(N3CCCCCC3)o2)cc1`: the survival is 84%.
For the compound `O=C(Nc1nc2c(s1)CCCCCC2)Nc1ccc(F)cc1F`, the survival is -2% (active).
The result for `COc1ccc(-c2nc(N)n(C(C)=O)n2)cc1` reads 107%.
